Experimental data taken from PubChem BioAssay AID1159580 (chemical genetic matrix, 2015).
Several values for one entry are separate records, joined by “and”; a condition that tells them apart may be missing. Identical values can stand only once. Screen size: about 5,500 compounds; about 2,000 (36%) were called active. Another 18% or so got no clear call; they are omitted. No stated cut-off is given here; in the data, active means normalized growth mostly below about 0.91 (no sharp cut-off); inconclusive means no clear call, values can overlap the other calls; inactive means mostly above about 0.92. This is one part of the list.

Assay: chemical genetic growth profiling, strain panel (AID 1159580);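 further: tested at 20 µM; growth read once vehicle control cultures reached saturation at 30 °C; 1 = growth at the plate median or of vehicle wells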
Conditions: S. cerevisiae deletion strains, growth OD

Measured: normalized growth

CN(C)[C@@H]1C(=O)C(C(N)=O)=C(O)[C@@]2(O)C(=O)C3=C(O)c4c(O)ccc(Cl)c4[C@@](C)(O)[C@H]3C[C@@H]12
inactive: locus YAL013W, strain DEP1, stronger effect = lower value 1.01 | locus YAL021C, strain ccr4, stronger effect = lower value 0.956 | locus YAL026C, strain drs2, stronger effect = lower value 0.983 | locus YAL030W, strain snc1, stronger effect = lower value 0.981 | locus YBL061C, strain skt5, stronger effect = lower value 0.98 | locus YBR009C, strain hhf1, stronger effect = lower value 0.979 | locus YBR021W, strain FUR4, stronger effect = lower value 0.961 | locus YBR023C, strain chs3, stronger effect = lower value 0.993 | locus YBR171W, strain sec66, stronger effect = lower value 0.979 | locus YBR229C, strain ROT2, stronger effect = lower value 1.01 | locus YBR231C, strain swc5, stronger effect = lower value 0.986 | locus YBR279W, strain paf1, stronger effect = lower value 0.987 | locus YCL011C, strain gbp2, stronger effect = lower value 0.967 | locus YCL016C, strain dcc1, stronger effect = lower value 0.967 | locus YCL029C, strain bik1, stronger effect = lower value 1.02 | locus YCL069W, strain vba3, stronger effect = lower value 0.986 | locus YCR088W, strain abp1, stronger effect = lower value 0.988 | locus YDL005C, strain med2, stronger effect = lower value 0.985 | locus YDL035C, strain GPR1, stronger effect = lower value 0.976 | locus YDL040C, strain nat1, stronger effect = lower value 0.983 | locus YDL074C, strain BRE1, stronger effect = lower value 0.968 | locus YDL101C, strain DUN1, stronger effect = lower value 1 | locus YDL185W, strain tfp1, stronger effect = lower value 1.01 | locus YDL192W, strain arf1, stronger effect = lower value 0.97 | locus YDR001C, strain nth1, stronger effect = lower value 0.969 | locus YDR069C, strain doa4, stronger effect = lower value 0.947 | locus YDR101C, strain arx1, stronger effect = lower value 0.996 | locus YDR137W, strain rgp1, stronger effect = lower value 0.957 | locus YDR150W, strain NUM1, stronger effect = lower value 1 | locus YDR159W, strain sac3, stronger effect = lower value 0.968 | locus YDR162C, strain NBP2, stronger effect = lower value 1 | locus YDR195W, strain ref2 0.945 | locus YDR297W, strain sur2, stronger effect = lower value 0.991 | locus YDR318W, strain mcm21, stronger effect = lower value 1 | locus YDR334W, strain swr1, stronger effect = lower value 0.968 | locus YDR335W, strain msn5, stronger effect = lower value 0.98 | locus YDR388W, stronger effect = lower value 1.01 | locus YDR392W, strain spt3, stronger effect = lower value 0.895 | locus YDR502C, strain sam2, stronger effect = lower value 1.01 | locus YEL003W, strain gim4, stronger effect = lower value 0.973 | locus YEL037C, strain rad23, stronger effect = lower value 0.983 | locus YEL061C, strain CIN8 (second series), stronger effect = lower value 0.986 | locus YEL061C, strain CIN8, stronger effect = lower value 0.996 | locus YER015W, strain faa2, stronger effect = lower value 0.977 | locus YER016W, strain bim1, stronger effect = lower value 0.984 | locus YER110C, stronger effect = lower value 1.01 | locus YER111C, strain swi4, stronger effect = lower value 0.977 | locus YER155C, strain BEM2 (second series), stronger effect = lower value 0.95 | locus YER155C, strain BEM2, stronger effect = lower value 1.02 | locus YER167W, strain BCK2, stronger effect = lower value 1.01 | locus YFR010W, strain ubp6, stronger effect = lower value 0.972 | locus YGL078C, strain dbp3, stronger effect = lower value 0.994 | locus YGL086W, strain mad1, stronger effect = lower value 0.981 | locus YGL167C, strain pmr1, stronger effect = lower value 0.959 | locus YGL173C, strain kem1, stronger effect = lower value 0.985 | locus YGL227W, strain vid30, stronger effect = lower value 0.984 | locus YGL240W, strain doc1, stronger effect = lower value 0.982 | locus YGL248W, strain PDE1, stronger effect = lower value 0.942 | locus YGL253W, strain hxk2, stronger effect = lower value 0.974 | locus YGR078C, strain PAC10, stronger effect = lower value 0.976 | locus YGR135W, strain pre9, stronger effect = lower value 0.994 | locus YGR252W, strain gcn5, stronger effect = lower value 1 | locus YHR013C, strain ard1, stronger effect = lower value 0.98 | locus YHR027C, strain rpn1, stronger effect = lower value 0.981 | locus YHR030C, strain SLT2, stronger effect = lower value 1.01 and 1.03 | locus YHR079C, strain IRE1 (second series), stronger effect = lower value 1.01 | locus YHR079C, strain IRE1, stronger effect = lower value 1.1 | locus YHR094C, strain hxt1, stronger effect = lower value 1.01 | locus YHR129C, strain ARP1, stronger effect = lower value 0.99 | locus YHR142W, strain chs7, stronger effect = lower value 0.986 | locus YHR200W, strain rpn10, stronger effect = lower value 0.987 | locus YIL066C, strain RNR3, stronger effect = lower value 0.922 | locus YIL073C, strain SPO22, stronger effect = lower value 0.976 | locus YIL125W, strain kgd1, stronger effect = lower value 0.998 | locus YIR030C, strain dcg1, stronger effect = lower value 1.01 | locus YJL092W, strain hpr5, stronger effect = lower value 0.971 | locus YJL095W, strain BCK1 (second series), stronger effect = lower value 0.971 | locus YJL095W, strain BCK1, stronger effect = lower value 0.981 and 1.04 | locus YJL115W, strain asf1, stronger effect = lower value 0.96 | locus YJL129C, strain trk1, stronger effect = lower value 0.991 | locus YJL134W, strain LCB3, stronger effect = lower value 1.01 | locus YJL154C, strain vps35, stronger effect = lower value 0.973 | locus YJL164C, strain tpk1, stronger effect = lower value 0.961 | locus YJL166W, strain qcr8, stronger effect = lower value 0.97 | locus YJL168C, strain set2, stronger effect = lower value 1 | locus YJL187C, strain SWE1 (second series), stronger effect = lower value 0.988 | locus YJR043C, strain POL32, stronger effect = lower value 0.971 | locus YJR066W, strain TOR1, stronger effect = lower value 0.972 | locus YJR075W, strain HOC1, stronger effect = lower value 1 | locus YKL009W, strain mrt4, stronger effect = lower value 1.02 | locus YKL068W, stronger effect = lower value 1 | locus YKL085W, strain MDH1 (second series), stronger effect = lower value 1.01 | locus YKL085W, strain MDH1, stronger effect = lower value 1.01 | locus YKL160W, strain elf1, stronger effect = lower value 0.962 | locus YKR001C, strain vps1, stronger effect = lower value 0.978 | locus YKR026C, strain gcn3, stronger effect = lower value 0.975 | locus YKR091W, strain srl3, stronger effect = lower value 0.985 | locus YLL001W, strain dnm1, stronger effect = lower value 0.976 | locus YLL026W, stronger effect = lower value 0.987 | locus YLL041C, strain sdh2, stronger effect = lower value 0.97 | locus YLR027C, strain aat2, stronger effect = lower value 0.987 | locus YLR039C, strain RIC1, stronger effect = lower value 1.01 | locus YLR058C, strain SHM2, stronger effect = lower value 0.998 | locus YLR102C, strain apc9, stronger effect = lower value 1.02 | locus YLR113W, strain HOG1, stronger effect = lower value 1.05 | locus YLR221C, strain rsa3, stronger effect = lower value 0.987 | locus YLR258W, strain gsy2, stronger effect = lower value 0.975 | locus YLR262C, strain YPT6 (second series), stronger effect = lower value 1.01 | locus YLR262C, strain YPT6, stronger effect = lower value 1.03 | locus YLR268W, strain sec22, stronger effect = lower value 0.992 | locus YLR320W, strain mms22, stronger effect = lower value 0.996 | locus YLR330W, strain CHS5, stronger effect = lower value 0.999 | locus YLR342W, strain FKS1 (second series), stronger effect = lower value 0.848 | locus YLR342W, strain FKS1, stronger effect = lower value 0.989 | locus YLR357W, strain rsc2, stronger effect = lower value 0.938 | locus YLR370C, strain arc18, stronger effect = lower value 0.96 | locus YLR371W, strain rom2, stronger effect = lower value 0.983 | locus YLR384C, strain iki3, stronger effect = lower value 0.995 | locus YLR418C, strain cdc73, stronger effect = lower value 0.988 | locus YML016C, strain PPZ1, stronger effect = lower value 0.998 | locus YML032C, strain rad52, stronger effect = lower value 0.988 | locus YML120C, strain ndi1, stronger effect = lower value 0.97 | locus YML124C, strain tub3, stronger effect = lower value 1.01 | locus YMR058W, strain fet3, stronger effect = lower value 0.965 | locus YMR078C, strain ctf18, stronger effect = lower value 1 | locus YMR125W, strain sto1, stronger effect = lower value 0.944 | locus YMR129W, stronger effect = lower value 0.983 | locus YMR205C, strain PFK2, stronger effect = lower value 0.989 | locus YMR223W, strain ubp8, stronger effect = lower value 0.985 | locus YMR231W, strain pep5, stronger effect = lower value 0.99 | locus YMR307W, strain GAS1, stronger effect = lower value 0.956 | locus YNL067W, strain RPL9B, stronger effect = lower value 0.991 | locus YNL071W, strain lat1, stronger effect = lower value 0.989 | locus YNL183C, strain NPR1, stronger effect = lower value 0.982 | locus YNL209W, strain ssb2, stronger effect = lower value 0.99 | locus YNL233W, strain BNI4, stronger effect = lower value 0.974 | locus YNL248C, strain rpa49, stronger effect = lower value 0.993 | locus YNL250W, strain rad50, stronger effect = lower value 1.01 | locus YNL271C, strain bni1, stronger effect = lower value 1.01 | locus YNL298W, strain CLA4, stronger effect = lower value 1.03 | locus YNL307C, strain MCK1, stronger effect = lower value 1.01 | locus YNL322C, strain KRE1 (second series), stronger effect = lower value 0.983 | locus YNR049C, strain mso1, stronger effect = lower value 0.968 | locus YNR052C, strain pop2, stronger effect = lower value 0.997 | locus YOL006C, strain TOP1, stronger effect = lower value 0.768 | locus YOL012C, strain htz1 1.03 | locus YOL147C, strain pex11, stronger effect = lower value 1.02 | locus YOR001W, strain rrp6, stronger effect = lower value 0.978 | locus YOR061W, strain CKA2, stronger effect = lower value 0.988 | locus YOR069W, strain VPS5, stronger effect = lower value 1 | locus YOR070C, strain gyp1, stronger effect = lower value 0.98 | locus YOR080W, strain dia2, stronger effect = lower value 0.974 | locus YOR083W, strain WHI5, stronger effect = lower value 0.952 | locus YOR106W, strain vam3, stronger effect = lower value 0.929 | locus YOR136W, strain idh2, stronger effect = lower value 1.03 | locus YOR144C, strain elg1, stronger effect = lower value 1.01 | locus YOR184W, strain ser1, stronger effect = lower value 1.02 | locus YOR231W, strain MKK1, stronger effect = lower value 1.05 | locus YOR265W, strain rbl2, stronger effect = lower value 0.989 | locus YOR270C, strain vph1, stronger effect = lower value 0.991 | locus YOR290C, strain snf2, stronger effect = lower value 0.941 | locus YOR316C, strain cot1, stronger effect = lower value 1.01 | locus YPL051W, strain arl3, stronger effect = lower value 0.984 | locus YPL055C, strain LGE1, stronger effect = lower value 0.96 | locus YPL078C, strain atp4, stronger effect = lower value 0.958 | locus YPL106C, strain sse1, stronger effect = lower value 0.929 | locus YPL240C, strain hsp82, stronger effect = lower value 0.981 | locus YPL241C, strain CIN2, stronger effect = lower value 0.997 | locus YPL256C, strain CLN2, stronger effect = lower value 1.03 | locus YPR119W, strain clb2, stronger effect = lower value 1.02 | locus YPR141C, strain kar3, stronger effect = lower value 1.01 | locus YPR163C, strain tif3, stronger effect = lower value 0.995 | locus YPR167C, strain met16, stronger effect = lower value 1.01 | strain wtn01, stronger effect = lower value 0.979
